# Pf Dd2 growth: blocks growth of Plasmodium falciparum Dd2 parasites; activity change, % at 10 µM; 94,000 tested, 2.3% active; P. falciparum Dd2 growth, SYBR Green, 72 h; hits give low values; in the data active = activity change below about -80%; inconclusive = no clear call, values can overlap the other calls
# Tcruzi prolif: blocks T. cruzi growth in NIH3T3 culture | AID 624255 | 77,000 tested, 5.9% active | inhibition, % at 8.34 µM | T. cruzi beta-gal in NIH3T3, GalScreen luminescence, 90 h;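 active = mean inhibition above about 93%, with at least 55% of replicates each passing it, limit read from the data, passing the limit was not always enough; inconclusive = only one of those two conditions holds; inactive = neither condition holds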
# C diff HTS: C. difficile growth inhibition; Clostridium difficile clinical isolate growth, OD600, 24 h; hits give low values; growth activity, negative = inhibition, % at 16 µg/mL (by protocol); 86,000 tested, 0.25% active; AID 1259249;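 active = mean growth activity at or below -80% and every replicate also at or below -80%; inconclusive = mean at or below -80% but some replicate above -80%; inactive = mean growth activity above -80%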;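 note: 0% = DMSO wells and -100% = levofloxacin 16 µg/mL wells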
# Numbers without * were called inactive; u = inconclusive; x = no result shown; ! = not active in a repeat. Compounds with a hit are over-represented: about 6.8% of the library has one in this group of screens.
SMILES,Pf Dd2 growth,Tcruzi prolif,C diff HTS
CN(C)CC#Cc1ccc([C@@H]2[C@H](C#N)N[C@@H]2CO)cc1,35.8,80.2,-21.3
C[C@@H]1CN([C@@H](C)CO)C(=O)c2cc(NC(=O)Nc3ccc(F)cc3)ccc2O[C@@H]1CN(C)Cc1ccc(C(=O)Nc2ccccc2N)cc1,-83.6*,x,25.9
CS(=O)(=O)Nc1ccc2c(c1)[C@H]1C[C@@H](CC(=O)NCc3ccccn3)O[C@H](CO)[C@H]1O2,15.9,41.9,0.5
C[C@H]1CCCCO[C@H](CN(C)C(=O)Nc2cccc3ccccc23)[C@@H](C)CN([C@@H](C)CO)C(=O)c2cc(NC(=O)CCCN(C)C)ccc2O1,-74.2,35.2,-24.9
C[C@@H]1CCCCO[C@@H](CN(C)C(=O)Nc2ccc(F)cc2)[C@H](C)CN([C@H](C)CO)C(=O)c2cc(NS(=O)(=O)c3cccs3)ccc2O1,-85.9*,82.6,1.8
C[C@@H]1CCCCO[C@@H](CN(C)C(=O)Nc2ccc3c(c2)OCO3)[C@@H](C)CN([C@H](C)CO)C(=O)c2cc(NC(=O)Nc3ccc(C(F)(F)F)cc3)ccc2O1,15.6,86.3,-2.3
O=C(C[C@H]1CC[C@@H](NC(=O)c2ccccn2)[C@H](CO)O1)NCc1cccc(F)c1,12.0,40.1,1.3
COc1ccc(-c2cnc3c(c2)C(=O)N([C@H](C)CO)C[C@H](C)[C@H](CN(C)C(=O)Cc2ccncc2)O3)cc1,-33.1,50.0,5.8
C(=C\c1ccc(C2[C@@H]3CN(Cc4cccnc4)C[C@H]2N3)cc1)/c1ccccc1 (stereo partly drawn),-90.4*,x,13.9
CO[C@@H]1CN(C)C(=O)c2ccc(NC(=O)C3CCOCC3)cc2OC[C@H](C)NC[C@@H]1C,21.7,-0.2,x
C[C@@H]1CCCCO[C@@H](CN(C)Cc2ccc(C(=O)O)cc2)[C@H](C)CN([C@@H](C)CO)C(=O)c2cc(NS(=O)(=O)c3ccc(Cl)cc3)ccc2O1,14.9,8.8,-1.4
Cc1cccc(-c2ccc(C3[C@@H]4CN(C(=O)Nc5ccc(F)cc5)C[C@H]3N4)cc2)c1 (stereo partly drawn),-12.7,x,-91.1*!
Cc1ccc(S(=O)(=O)N(C)C[C@H]2Oc3ccc(NC(=O)c4ccncc4)cc3C(=O)N([C@H](C)CO)C[C@H]2C)cc1,23.2,-16.6,-2.3
CN(C)CC#Cc1ccc([C@H]2[C@@H](CO)N3CCCCN(C(=O)CN(C)C)C[C@@H]23)cc1,-0.5,-4.8,1.9
COc1ccc2c3c([nH]c2c1)[C@@H](CO)N(C(=O)CN(C)C)CC31CCN(Cc2ccccc2Cl)CC1,-77.5,x,3.7
C[C@@H]1CCCCO[C@@H](CN(C)C(=O)Nc2ccccc2)[C@@H](C)CN([C@H](C)CO)C(=O)c2cc(NS(=O)(=O)c3ccc(Cl)cc3)ccc2O1,-7.5,47.9,1.2
C[C@H](CO)N1C[C@H](C)[C@@H](CN(C)C(=O)Nc2cccc3ccccc23)Oc2ccc(NC(=O)Nc3ccc(C(F)(F)F)cc3)cc2C1=O,-95.8*,25.6,-7.5
CCC(=O)N[C@@H]1C=C[C@@H](CC(=O)NCC2CC2)O[C@H]1CO,28.7,x,x
C[C@@H]1CN([C@H](C)CO)C(=O)c2cc(NC(=O)C3CCCCC3)ccc2O[C@@H](C)CCCCO[C@@H]1CN(C)S(=O)(=O)c1ccccc1,-81.9*,59.3,-6.7
O=C(C1CCCC1)N1CC[C@H]2[C@H](CO)Nc3ccc(C#Cc4ccc(F)cc4)cc3[C@H]21,-73.3,x,15.6
CNC(=O)C[C@H]1CC[C@@H]2[C@H](COC[C@@H](O)CN2C(=O)Nc2cccc(OC)c2)O1,13.3,36.1,x
COc1ccc(S(=O)(=O)N(C)C[C@H]2OCCCC[C@@H](C)Oc3ccc(NS(=O)(=O)c4ccc(Cl)cc4)cc3C(=O)N([C@H](C)CO)C[C@H]2C)cc1,-90.1*,x,-1.7
C[C@@H]1CN([C@H](C)CO)C(=O)c2cccc(NC(=O)Nc3ccc(F)cc3)c2O[C@H]1CN(C)Cc1ccc(Cl)c(Cl)c1,1.7,16.5,x
Cc1ccccc1-c1ccc([C@@H]2[C@H]3CN(C(=O)c4cccnc4)CCCCN3[C@H]2CO)cc1,21.2,49.2,-4.0
O=C(Nc1ccccc1)N1CCCCN2[C@H](C1)[C@@H](c1ccc(Br)cc1)[C@@H]2CO,26.6,52.9,4.9
SMILES,Pf Dd2 growth,Tcruzi prolif,C diff HTS
CCCC#Cc1cnc2c(c1)C(=O)N([C@H](C)CO)C[C@H](C)[C@@H](CN(C)C(=O)c1ccc(F)cc1)O2,-30.0,43.4,-1.4
COc1ccccc1C(=O)N1C[C@@H]2[C@H](c3ccccc31)[C@@H](CO)N2CC1CCOCC1,-1.2,-0.3,4.9
COc1ccc(S(=O)(=O)N(C)C[C@H]2OCCCC[C@@H](C)Oc3ccc(NC(=O)Nc4cccc5ccccc45)cc3C(=O)N([C@@H](C)CO)C[C@@H]2C)cc1,-70.1,79.1,2.9
CCC(=O)Nc1ccc2c(c1)C(=O)N(C)C[C@@H](OC)[C@H](C)CN(Cc1ccncc1)[C@@H](C)CO2,19.2,5.9,x
COCC#Cc1cnc2c(c1)C(=O)N([C@H](C)CO)C[C@H](C)[C@@H](CN(C)Cc1ccc(-c3ccccc3)cc1)O2,-68.2,79.8,6.3
COc1cccc(NC(=O)N2[C@H](CO)[C@H](c3ccccc3)[C@H]2CNCC(C)C)c1,-82.2*,44.6,3.2
COc1cccc(NC(=O)N(C)C[C@@H]2Oc3cc(C#Cc4ccccc4)ccc3S(=O)(=O)N([C@@H](C)CO)C[C@@H]2C)c1,-90.7*,u,-7.0
CCCN(C)C[C@@H]1Oc2cc(C#Cc3cccnc3)ccc2S(=O)(=O)N([C@@H](C)CO)C[C@@H]1C,-85.7*,47.2,0.4
C/C=C/c1ccc([C@@H]2[C@H](CO)N(CCC(F)(F)F)C23CN(C(=O)CC2CC2)C3)cc1,-57.1,x,3.6
Cc1ccccc1-c1ccc(C2[C@H]3CNC[C@@H]2N3C(=O)Nc2ccc(Cl)cc2)cc1 (stereo partly drawn),13.9,x,-97.4*!
COc1cccc(C#Cc2ccc([C@H]3[C@@H](CO)N4C(=O)CN(C(=O)c5ccccc5)C[C@H]34)cc2)c1,-88.7*,x,1.1
CCCC(=O)N1CCC2(CC1)CN(C(=O)CC1CC1)[C@@H](CO)c1c2c2ccc(OC)cc2n1C,-58.6,x,0.4
CCC(=O)N1CC2(CCN(Cc3ccc(Cl)cc3)CC2)c2c(n(C)c3cc(OC)ccc23)[C@H]1CO,-82.8*,x,-2.0
O=C(C[C@H]1C[C@H]2c3cc(NC(=O)c4cccnc4)ccc3O[C@H]2[C@H](CO)O1)NC1CCCC1,4.7,x,-3.5

# Screening results deposited in PubChem BioAssay by Broad Institute.
